This is a sample that favours compounds with a hit; in the whole collection about 2.9% have one here.
esBAF inh: SWI/SNF esBAF complex inhibition | mouse ES cells, Bmi1-luciferase knock-in reporter, 24 h; 100% = twice the neutral-well signal | reporter increase, % at 12.5 µM | actives 2% (n = 350,000) | AID 602393; in the data active = activation above about 40%; inconclusive = no clear call, values can overlap the other calls;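 also: 0% = median of the plate's neutral control wells and 100% = double that signal; a rise in the Bmi1 reporter signal indicates esBAF inhibition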
Vif imaging: inhibitors of HIV Vif; HEK293T cells, Vif self-association by quenched fluorescence, imaging, 24 h; inhibition, % at 7.49 µM; actives 0.35% (n = 340,000); in the data active = inhibition above about 50%, passing the limit was not always enough; inconclusive = no clear call, values can overlap the other calls; inactive = below about 31%
Wnt bcat act: activates Wnt/beta-catenin signaling in a reporter cell assay | activator, plate reader | actives 1.2% (n = 300,000) | AID 743398 | activation, % at 9.35 µM; in the data active = activation above about 30%, passing the limit was not always enough; inconclusive = no clear call, values can overlap the other calls;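 also: 0% = neutral control wells and 100% = positive control wells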
PvdQ acylase: blocks Pseudomonas aeruginosa PvdQ acylase activity | purified PvdQ acylase, fluorescence plate reader | inhibition, % at 10 µM | actives 0.063% (n = 340,000) | AID 488965; in the data active = inhibition above about 30%, passing the limit was not always enough; inconclusive = no clear call, values can overlap the other calls;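 also: 0% = vehicle neutral wells and 100% = reference inhibitor wells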
Glyco luc inh: blocks N-linked glycosylation in D54 reporter cells | D54 ERlucT glycosylation luciferase reporter, 24 h; percent of 100 nM tunicamycin response | actives 0.23% (n = 360,000) | AID 588692 | reporter increase, % at 12.5 µM;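 active = mean luciferase reporter signal, scaled so untreated is 0 and the glycosylation-blocking control 100, at or above a set limit in every replicate; inconclusive = mean reaches the limit but not every replicate does; inactive = mean below the limit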;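 also: luciferase carries N-glycosylation sites so blocking glycosylation raises the light; 0% = median of neutral control wells and 100% = median of 100 nM tunicamycin wells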
MITF TRPM1 HTS: increases MITF-driven TRPM1 promoter luciferase signal; actives 0.75% (n = 300,000); activation, % at 12.5 µM; AID 588334; SK-MEL-5 TRPM1-promoter luciferase, 24 h; % of positive control, neutral wells = 0;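 active = mean activation of at least 80% with every replicate also reaching 80%; inconclusive = mean reaches 80% but some replicate falls short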;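 also: 0% = neutral control wells and 100% = parthenolide positive control wells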
esBAF Ring1 qPCR: de-represses Ring1 in mouse ESCs, confirming esBAF inhibition | shares compounds with esBAF inh | mouse ESC E14, Ring1 mRNA RT-qPCR fold change | fold change at 33 µM | 550 tested, under 10 active | AID 743176;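 active = Ring1 gene expression raised more than 2-fold over untreated cells in both replicates at either tested dose; inconclusive = only one replicate above 2-fold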;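 also: Ring1 transcript normalised to actin housekeeping signal by TaqMan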
Fgf4 repress: esBAF inhibition confirmed by Fgf4 repression | shares compounds with esBAF inh | mouse ESC E14, Fgf4 mRNA qPCR fold change; stronger effect = lower value | Fgf4 expression fold change at 33 µM | actives 4% (n = 550) | AID 743177;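 active = Fgf4 expression under 0.8 fold of control in both repeat measurements at one or both tested doses; inconclusive = under 0.8 fold in just a single repeat measurement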;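 also: Fgf4 transcript normalised to actin in duplex TaqMan qPCR; cells exposed to compound for 24 h before lysis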
Bmi1 derepress: confirmation of esBAF inhibitors: Bmi1 de-repression in mouse ESCs; shares compounds with esBAF inh; mouse ESE14 ES cells, Bmi1 mRNA qPCR fold; stronger effect = higher value; fold change at 33 µM; 550 tested, under 10 active; AID 743180;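 active = Bmi1 expression fold change above 6 at either tested concentration, seen in replicate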;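 also: higher fold means more Bmi1 de-repression and stronger esBAF inhibition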
A549 cytotox: cytotoxicity in A549 cells | shares compounds with esBAF inh | plate reader | cell viability change % (negative = cytotoxic), % at 25 µM, hits read low | 550 tested, under 10 active | AID 743188; call rule not given here
HepG2 tox SP: HepG2 cell cytotoxicity at single point; shares compounds with esBAF inh; plate reader; stronger effect = lower value; activity change, negative = inhibition, % at 25 µM; actives 4% (n = 550); in the data active = activity change below about -50%
HEK293 cytotox SP: kills or reduces viability of HEK293 cells. activity change, negative = inhibition, % at 25 µM, hits read low. shares compounds with esBAF inh. HEK293 cytotoxicity, plate reader. actives 3% (n = 550). AID 743190; in the data active = activity change below about -38%, passing the limit was not always enough
* hit, by the source's call; i = inactive; ? = inconclusive; . = no result shown.

SMILES	esBAF inh	Vif imaging	Wnt bcat act	PvdQ acylase	Glyco luc inh	MITF TRPM1 HTS	esBAF Ring1 qPCR	Fgf4 repress	Bmi1 derepress	A549 cytotox	HepG2 tox SP	HEK293 cytotox SP
COc1ccc(-c2cnc(C(O)c3ccccc3)[nH]2)cc1 (stereo not given)	65*	-8	0	.	-3	.	1.3	1	1.3	11	13	-2
COc1cc(Cl)ccc1OCc1cc(C(=O)N(C)Cc2cccc3cnccc23)no1	71*	-11	11	-11	-1	45	1.2	1.1	1.5	-7	-13	-31
Cc1ccn2cc(C(=O)Nc3nnc(C)s3)nc2c1	55*	-2	7	-3	-3	?	1	0.97	1.6	-9	-16	-6
CCn1c(COc2ccc(OC)cc2)nc2ccccc21	61*	-3	43*	-14	-7	59	1	0.96	1.4	-13	15	-9
Cc1cccc(Nc2nc(-c3ccncc3)cs2)c1	.	-4	9	-7	-8	50	.	.	.	.	.	.
Oc1[nH]c2ccccc2c1/C=N/c1nccs1	71*	-7	-2	7	6	56	1.4	1	1.7	0	-40	-11
C=CCNc1nc2cc(-c3ccccc3OC)sc2c(=O)n1C	59*	0	10	.	6	.	1.1	1	2.1	-11	-24	-5
CC(c1ccccc1)c1nnc(NC(=O)Nc2ccccc2F)s1 (stereo not given)	80*	-7	0	-15	-3	?	1.3	0.88	1.2	-8	-37	-2
Oc1ccc(Cl)cc1C=NN1CCCCCC1	66*	4	49*	7	-4	47	1.1	1	1.8	-4	16	-29
COC(=O)c1sccc1NC(=O)c1ccc(OC)cc1	76*	-21	8	0	0	.	1.3	1	1.9	-19	-13	-6
CCn1c(C)nc2cc(C(=O)N/N=C/c3ccc(O)cc3)ccc21	.	1	1	-3	-1	10	.	.	.	.	.	.
CN1CCSc2ccc(C(=O)NCc3ccccc3F)cc21	30	-5	6	-3	-1	49	.	.	.	.	.	.
C[C@@H]1CCCCO[C@H](CN(C)S(=O)(=O)c2ccc(F)cc2)[C@H](C)CN([C@@H](C)CO)C(=O)c2cc(NS(=O)(=O)c3ccc(F)cc3)ccc2O1	9	.	.	.	.	.	.	.	.	.	.	.
Cc1[nH][nH]c(=O)c1C(c1ccc(Br)cc1)c1c(C)[nH][nH]c1=O	-7	-1	-1	7	4	.	.	.	.	.	.	.
Cc1ccc2nc(NC(=O)CN3CCN(c4ccccn4)CC3)sc2c1	0	0	2	-7	-2	-6	.	.	.	.	.	.
Cc1cc(NC(=O)Nc2ccc3c(ccn3C)c2)sn1	81*	1	25	-8	1	106*	1.5	0.94	1.5	-2	1	-11
Cc1cc(NC(=O)c2cccs2)no1	20	-4	0	-11	2	13	.	.	.	.	.	.
Cc1cc(N2CCOCC2)nc2ccc(NC(=O)CCC(=O)N3CCN(c4ccccc4F)CC3)cc12	74*	31	13	-4	0	120*	0.86	1.1	1	7	7	5
C[C@H](CO)N1C[C@H](C)[C@H](CN(C)Cc2ccc(F)cc2)Oc2cc(C#CC3CC3)ccc2S1(=O)=O	-5	.	.	.	.	.	.	.	.	.	.	.
COc1cc(/C=C/c2ccc(O)cc2)cc(OC)c1	61*	?	2	-4	-2	.	0.95	0.97	2	-4	-35	2
CCOC(=O)CNc1c(-c2ccccc2)nc2ccc(Cl)cn12	36	8	23	-2	-1	13	.	.	.	.	.	.
Clc1ccc(-c2cnnc(-c3ccccn3)n2)cc1	83*	27	25	7	3	?	1.2	1.3	2	-23	-31	-21
C[C@H](CO)N1C[C@H](C)[C@H](CN(C)Cc2cccc(C(=O)O)c2)OCc2cnnn2CCCC1=O	-1	.	.	.	.	.	.	.	.	.	.	.
CN(C)C(=O)[C@@H]1[C@@H](CO)[C@@H]2Cn3c(ccc(/C=C/c4ccccc4)c3=O)[C@@H]2N1C(=O)c1cnccn1	-5	.	.	.	.	.	.	.	.	.	.	.
CSc1nnc(NC(=O)C23CC4CC(CC(C4)C2)C3)s1	58*	1	13	-7	0	46	1.1	?	1	-15	-22	-8
SMILES	esBAF inh	Vif imaging	Wnt bcat act	PvdQ acylase	Glyco luc inh	MITF TRPM1 HTS	esBAF Ring1 qPCR	Fgf4 repress	Bmi1 derepress	A549 cytotox	HepG2 tox SP	HEK293 cytotox SP
COc1ccc(Br)cc1/C=C/c1ccc2cccc(O)c2n1	7	1	2	4	13	-9	.	.	.	.	.	.
CC(=O)Nc1ccc2c(c1)Cc1c(F)cccc1-2	83*	-4	27	-5	-1	42	1.1	?	1.5	7	60	3
CC(C)Cc1nnc(NC(=O)CCC(=O)Nc2ccccc2)s1	0	-3	-1	-14	8	-4	.	.	.	.	.	.
COc1ccc(CN(C)C[C@@H]2OCCCC[C@H](C)Oc3ccc(NC(=O)NC(C)C)cc3C(=O)N([C@@H](C)CO)C[C@@H]2C)cc1	-8	.	.	.	.	.	.	.	.	.	.	.
COc1c(C(=O)NNC(=O)c2ccccc2)csc1Br	56*	-5	39*	-9	1	59	1.2	0.9	1.7	5	-38	2
COCCn1c(SCC(=O)Nc2ccc(NC(C)=O)cc2)nc2ccccc2c1=O	-3	.	9	-7	1	8	.	.	.	.	.	.
CCC(=O)Nc1ccc2c(c1)OC[C@@H](C)N(Cc1cccnc1)C[C@H](C)[C@@H](OC)CN(C)C2=O	-4	.	.	.	.	.	.	.	.	.	.	.
CC(=O)N1CCN(c2ccc(NC(=O)c3cccc(Cl)c3Cl)cc2)CC1	-2	0	-1	-11	-6	.	.	.	.	.	.	.
C[C@H](CO)N1C[C@H](C)[C@@H](CN(C)C(=O)c2ccccc2)OCCCC[C@H](C)Oc2ccc(NC(=O)NC3CCCCC3)cc2C1=O	-4	.	.	.	.	.	.	.	.	.	.	.
CCC(=O)Nc1sc2c(c1C#N)CC(C)(C)NC2(C)C	.	13	-3	-6	1	7	.	.	.	.	.	.
Cn1c(C(=O)N/N=C/c2ccccc2)cc2ccccc21	64*	13	-4	-9	-2	.	1.3	0.86	1.6	1	-28	1
CCOC(=O)C1CCN(Cc2ccc(OC)c(C)c2OC)CC1	0	-5	.	3	3	3	.	.	.	.	.	.
Oc1cccc(/C=N/N2CCCCC2)c1O	61*	11	?	3	-1	67	1	1.2	1.9	-12	-43	-16

Assay outcomes from PubChem BioAssay.
